PLK1 PBD inh: blocks phosphopeptide binding to human PLK1 polo-box domain; Potency, µM, hits mostly inhibitors; hit rate 2.8% among 360,000; Plk1 PBD binding of FITC phosphopeptide, fluorescence polarization; note: series mostly up to about 57 µM; nearly all actives have a fitted effect of over 65% in size
MBNL1 CUG block: MBNL1-poly(CUG) RNA binding inhibition | Q9NR56 | TR-FRET MBNL1-His/biotin-(CUG)12 binding, 665/545 ratio | Potency, µM (doses to about 57.5 µM), hits mostly inhibitors | hit rate 0.036% among 280,000; active = well fitted inhibition curve with a large enough effect in the signal ratio, with a control signal flat, not every such curve was filed as active; inconclusive = small, poorly fitted or top-dose-only effect, or effect the other way, or a change in a side signal; inactive = no such curve, though single readings can be large or run the other way; the % refers to the signal ratio
Target sequence (Q9NR56 whole entry, looked up): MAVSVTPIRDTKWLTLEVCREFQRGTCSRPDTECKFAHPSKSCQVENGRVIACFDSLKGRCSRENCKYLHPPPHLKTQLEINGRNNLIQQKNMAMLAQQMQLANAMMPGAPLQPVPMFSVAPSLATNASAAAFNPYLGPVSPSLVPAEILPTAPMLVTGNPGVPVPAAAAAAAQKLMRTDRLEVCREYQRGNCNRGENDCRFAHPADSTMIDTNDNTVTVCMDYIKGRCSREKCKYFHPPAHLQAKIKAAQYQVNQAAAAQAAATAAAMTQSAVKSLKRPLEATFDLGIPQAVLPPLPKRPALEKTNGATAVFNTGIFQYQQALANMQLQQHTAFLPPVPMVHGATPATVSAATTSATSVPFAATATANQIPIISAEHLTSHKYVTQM
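Inhibition of protein-RNA binding appears as loss of TR-FRET between terbium anti-His antibody on MBNL1-His and streptavidin-XL665 on biotin-(CUG)12. Activity is normalized to buffer-only and uninhibited-complex controls.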
VDR inhibitor: vitamin D3 receptor (human) inhibition; VDR-SRC2-3 peptide fluorescence polarization, 2 h; Potency, µM, actives largely listed as inhibitors; hit rate 0.93% among 400,000; AID 504847
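Compounds are added to VDR with labelled SRC2-3 coactivator peptide and held 2 h at room temperature. Inhibition of the VDR–peptide interaction is then read as a change in fluorescence polarization.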
KCNH2 3.1 block: blocks the human KCNH2 3.1 channel isoform | AID 720553 | U2OS KCNH2 3.1, thallium flux FluxOr; active compounds read low | hit rate 0.95% among 340,000 | activity change, % (tested at about 1.8 µM);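 active = maximum activity change below -70%; inconclusive = maximum activity change from -70% to -50%; inactive = maximum activity change above -50%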;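 note: thallium influx rate constant from kinetic fluorescence after stimulation buffer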
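FluxOr-based Tl+ influx in U2OS cells transduced with KCNH2 3.1 virus; rate constants normalized to DMSO controls.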
CBFb-RUNX1 inh: blocks binding between human CBF-beta and RUNX1. AlphaScreen CBFb-His/RUNX1-biotin binding, biochemical. Potency, µM (titrated, usually from 59.8 µM), most hits filed as inhibitors. 230,000 tested, under 10 active. AID 1477
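Interaction loss through any mechanism counts as activity. Pre-formed complex of His-CBF-beta and biotin-RUNX1 (30 nM apiece) is incubated with compound 15 min, then with 50 ng nickel and 50 ng streptavidin beads for 90 min before AlphaScreen detection.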
hERG WT inh: KCNH2 (human, wildtype) channel inhibition. hit rate 0.37% among 340,000. U2OS, BacMam KCNH2, thallium flux FluxOr; active compounds read low. activity change, % at 1.84 µM. Q12809;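 active = maximum activity change below -70%; inconclusive = maximum activity change between -70% and -50%; inactive = maximum activity change above -50%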
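U2OS cells transduced with wild-type KCNH2 virus are loaded with FluxOr dye for 45 min, and thallium flux is measured in kinetic reads before and after stimulation buffer. Rate constants are normalized to DMSO controls.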
Large screens that a line does not name were inactive. This is a sample that favours compounds with a hit; in the whole collection about 3.8% have one here. Unless noted, calls come from the whole dose curve; as a rule, active = well fitted curve in the direction sought with a large enough effect; inconclusive = small, poorly fitted or top-dose-only effect, or another doubt; inactive = no such curve, though single readings can be large; an effect the other way counts as inactive or inconclusive.

Cn1cc(CNCc2cnc3ccccn23)c(-c2ccc(Oc3ccccc3)cc2)n1	KCNH2 3.1 block -207
Cc1ccc2c(c1)cc(CN(Cc1ccco1)C(=O)COc1ccccc1)c1nnnn12	PLK1 PBD inh 24µM
CCC(=S)/C=C1\Sc2ccccc2N1CCCS(=O)(=O)O	PLK1 PBD inh inconclusive, MBNL1 CUG block inconclusive, VDR inhibitor 70.8µM
O=C1C(=O)c2ccccc2C(O)=C1c1ccccc1F	MBNL1 CUG block inconclusive
Cc1ccc(NC(=O)c2sc3ccccc3c2Cl)cc1	none (no result: PLK1 PBD inh, MBNL1 CUG block, KCNH2 3.1 block, CBFb-RUNX1 inh, hERG WT inh)
COc1ccc(Nc2oc(/C=C/c3cccc(OC)c3)nc2C#N)cc1	none (no result: PLK1 PBD inh, MBNL1 CUG block, KCNH2 3.1 block, CBFb-RUNX1 inh, hERG WT inh)
CSc1nc(-c2ccco2)nn1C(=O)c1ccc(C)cc1	PLK1 PBD inh inconclusive
O=c1cc(-c2ccccc2)nc2c(-c3ccccc3)c(C(F)(F)F)[nH]n12	PLK1 PBD inh 16.8µM, CBFb-RUNX1 inh inconclusive
Cn1c(-c2csc(-c3cccc(C(F)(F)F)c3)n2)n[nH]c1=S	none (no result: MBNL1 CUG block)
O=C(Nc1ccc(OCc2cc(=O)n3c4c(sc3n2)CCCC4)cc1)c1ccccc1	none (no result: PLK1 PBD inh, MBNL1 CUG block, KCNH2 3.1 block, CBFb-RUNX1 inh, hERG WT inh)
Cc1c(C(=O)N2CCCC2)c(S(=O)(=O)N2CCCCC2)c(C)n1C	none (no result: CBFb-RUNX1 inh)
COc1ccc(C(=O)NCc2ccc3c(c2)CCN3C(=O)c2ccc(Cl)cc2)c(OC)c1	none (no result: PLK1 PBD inh, MBNL1 CUG block, KCNH2 3.1 block, CBFb-RUNX1 inh, hERG WT inh)
Cc1nc(N2CCN(C(=O)c3ccco3)CC2)c(C#N)c2c1CCCC2	none (no result: CBFb-RUNX1 inh)
Cn1cccc1Cc1nnc(SCC(=O)Nc2ccc(F)cc2)n1-c1ccc(F)cc1	PLK1 PBD inh 24µM, VDR inhibitor inconclusive
c1ccc(-c2cnc(CSc3ncnc4sccc34)o2)cc1	PLK1 PBD inh inconclusive
CCOC(=O)Cn1nnc(-c2ccccc2)n1	none
CCOC(=O)c1ccc(Cn2c(-c3ccccc3)nnc2-c2ccccc2)o1	PLK1 PBD inh 24µM
CC1(C)Cc2c(ccc3ccccc23)/C(=C/C#N)N1	none
CNC(=O)/C=C1\NC(C)(C)Cc2c1ccc1ccccc21	VDR inhibitor 79µM
CCOc1ccc(-c2nnc(-c3cccs3)o2)cc1OCC	PLK1 PBD inh 18.9µM
CCOCc1nnc(NC(=O)c2ccc(OC)cc2)s1	none
CCN(CC)S(=O)(=O)c1cccc(C(=O)OCC(=O)Nc2ccc3c(c2)c2ccccc2n3CC)c1	hERG WT inh -119
Cn1c(CNc2cccc(C(F)(F)F)c2)n[nH]c1=S	PLK1 PBD inh 26.7µM (no result: hERG WT inh)
Oc1ccc(/C=N/N2CCOCC2)c(O)c1O	PLK1 PBD inh 9.47µM, VDR inhibitor inconclusive, CBFb-RUNX1 inh inconclusive
O=C(Nc1ccc(F)c(Cl)c1)c1cc(S(=O)(=O)NCc2ccc3c(c2)OCO3)ccc1F	none (no result: PLK1 PBD inh, MBNL1 CUG block, KCNH2 3.1 block, CBFb-RUNX1 inh, hERG WT inh)
CCOc1nc2cccc(C(=O)OC(C)OC(=O)OC3CCCCC3)c2n1Cc1ccc(-c2ccccc2-c2nn[nH]n2)cc1 (stereo unspecified)	VDR inhibitor 44.7µM (no result: PLK1 PBD inh, MBNL1 CUG block, KCNH2 3.1 block, hERG WT inh)
Nc1ccc(O)c(-c2nc3ccccc3s2)c1	MBNL1 CUG block inconclusive, CBFb-RUNX1 inh inconclusive
CCC(C)C(NC(=O)C1CCC(C)CC1)C(=O)Nc1ccc(OC)cc1 (stereo unspecified)	PLK1 PBD inh 30µM, VDR inhibitor inconclusive (no result: CBFb-RUNX1 inh)
COC(=O)c1c(NS(=O)(=O)c2ccc3ccccc3c2)sc2c1CCCC2	PLK1 PBD inh 24µM
CCN(Cc1ccccc1)C(=O)CN1C(=O)CSc2ccc(S(=O)(=O)N(CC)CC)cc21	none (no result: PLK1 PBD inh, MBNL1 CUG block, KCNH2 3.1 block, CBFb-RUNX1 inh, hERG WT inh)
CC(=O)Nc1nonc1-c1nnc(SCC(=O)N(C)c2ccccc2)n1C	none (no result: PLK1 PBD inh, MBNL1 CUG block, KCNH2 3.1 block, CBFb-RUNX1 inh, hERG WT inh)
OCCC1CN(Cc2ccc(F)cc2Cl)CCN1CCc1ccccc1 (stereo unspecified)	KCNH2 3.1 block -72.1 (no result: CBFb-RUNX1 inh)
CN1CCN(c2ccc(Cl)cc2NC(=O)/C=C/c2cccc(F)c2)CC1	KCNH2 3.1 block -70, hERG WT inh inconclusive
OCCC1CN(Cc2cc(F)ccc2F)CCN1CCCc1ccccc1 (stereo unspecified)	none (no result: CBFb-RUNX1 inh)
